VDR inhibitor = blocks the human vitamin D receptor; P11473; VDR-SRC2-3 peptide fluorescence polarization, 2 h; Potency, µM, without a hit: max response, negative = inhibition, hits mostly inhibitors; 400,000 tested, 0.93% active; also: % is scaled to controls: 0 for no effect and ±100 for the full control effect
Target sequence (P11473 whole entry, looked up): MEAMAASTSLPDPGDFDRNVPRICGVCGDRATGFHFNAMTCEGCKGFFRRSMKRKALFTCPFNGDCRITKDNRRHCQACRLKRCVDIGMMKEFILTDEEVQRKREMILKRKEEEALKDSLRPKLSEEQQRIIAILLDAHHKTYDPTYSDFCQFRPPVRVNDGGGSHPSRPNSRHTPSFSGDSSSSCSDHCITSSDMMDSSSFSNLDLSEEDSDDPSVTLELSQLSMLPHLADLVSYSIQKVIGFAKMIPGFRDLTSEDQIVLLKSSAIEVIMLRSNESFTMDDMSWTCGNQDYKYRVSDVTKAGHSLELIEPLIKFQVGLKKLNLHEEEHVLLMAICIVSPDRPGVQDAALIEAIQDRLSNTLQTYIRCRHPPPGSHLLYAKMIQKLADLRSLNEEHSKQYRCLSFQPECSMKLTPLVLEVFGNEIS
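Two reagent solutions held at 4 deg C in the dark were dispensed, compounds pinned at 23 nl, and the mixture incubated 2 h at room temperature. Read-out: fluorescence polarization of VDR–SRC2-3 peptide binding.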
PLK1 PBD inh = inhibitors of human PLK1 polo-box domain binding | AID 720504 | P53350 | 360,000 tested, 2.8% active | Plk1 PBD binding of FITC phosphopeptide, fluorescence polarization | Potency, µM, inactives show max response, negative = inhibition, most hits filed as inhibitors; also: series mostly up to about 57 µM; % is scaled to controls: 0 for no effect and ±100 for the full control effect; nearly all actives have a fitted effect of over 65% in size
BAZ2B inh = inhibitors of human BAZ2B bromodomain | AlphaScreen BAZ2B-H3K14Ac peptide displacement | Potency, µM (series often up to 114 µM), inactives show at the top dose activity change, negative = inhibition, hits mostly inhibitors | 360,000 tested, 4.4% active | AID 504333; also: % is scaled to controls: 0 for no effect and ±100 for the full control effect; nearly all actives have a fitted effect of over 60% in size
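AlphaScreen luminescence quantifies BAZ2B engagement of H3K14Ac peptide; the protein and biotinylated peptide are both at 50 nM final, buffer PBS pH 7.4 with 0.01% Tween-20, all steps at room temperature.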
JMJD2A Tudor inh = inhibitors of human JMJD2A Tudor domain; Potency, µM (series often up to 114 µM), without a hit: at the highest dose activity change, negative = inhibition, most hits filed as inhibitors; O75164; 390,000 tested, 4.4% active; AlphaScreen JMJD2A-Tudor / H3K4me3 peptide binding; AID 504339; also: % is scaled to controls: 0 for no effect and ±100 for the full control effect; nearly all actives have a fitted effect of over 50% in size
HP1b chromo inh = HP1-beta chromodomain-methylated histone interaction inhibition; AlphaScreen HP1-beta / biotin-H3K9me3 peptide binding; Potency, µM (titrated, usually from 114 µM), for inactives: top-dose activity change, negative = inhibition, hits mostly inhibitors; 390,000 tested, 0.56% active; also: nearly all actives have a fitted effect of over 70% in size
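Compound inhibition of the preformed complex between 50 nM HP1-beta and 50 nM biotinylated H3K9me3 peptide was read by AlphaScreen. Buffer was PBS pH 7.4 with 0.01% Tween-20. Incubations ran 30 min at room temperature, with 10 ug/mL donor/acceptor beads.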
G9a block = blocks human histone lysine methyltransferase G9a; Q96KQ7; G9a H3K9 monomethylation, AlphaScreen, 2 h; Potency, µM (highest dose often 102 µM), for inactives: top-dose activity, negative = inhibition, most hits filed as inhibitors; 350,000 tested, 8.8% active; AID 504332; also: % is scaled to controls: 0 for no effect and ±100 for the full control effect; nearly all actives have a fitted effect of over 75% in size
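G9a (20 nM) was preincubated 15 min with compound, then reacted 2 h at room temperature with 500 nM biotin-H3K9 peptide and 20 µM SAM. Monomethyl-H3K9 detected by AlphaScreen using anti-H3K9me1 antibody.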
Numbers without * were called inactive; ? = inconclusive; / = no result given; [ ] = dose if it differs, or a comment. Compounds with a hit are over-represented: about 11% of the library has one in this group of screens. Calls follow the shape of the dose curve; as a rule, active = well fitted curve in the direction sought with a large enough effect; inconclusive = small, poorly fitted or top-dose-only effect, or another doubt; inactive = no such curve, though single readings can be large; an effect the other way counts as inactive or inconclusive. Potency is read from the fitted curve at half-maximal effect.

SMILES	VDR inhibitor	PLK1 PBD inh	BAZ2B inh	JMJD2A Tudor inh	HP1b chromo inh	G9a block
C=CCn1c(-c2ccc([N+](=O)[O-])cc2)n[nH]c1=S	-15%	-12%	-4%	8.9µM*	6%	5.6µM*
CC(C)[C@H](NC(=O)[C@H](CC(=O)O)NC(=O)[C@H](Cc1ccccc1)NC(=O)[C@@H](C)NC(=O)[C@@H](N)Cc1ccc(O)cc1)C(=O)N[C@H](C(=O)NCC(N)=O)C(C)C	9%	/	/	/	/	/
O=C(NC(=O)c1c(F)cccc1F)Nc1cc(Cl)c(OC(F)(F)C(F)C(F)(F)F)cc1Cl (centres undefined)	7%	/	/	/	/	1%[12.7 µM]
CC(C)(O)[C@H]1O[C@@H]2CC[C@]3(C)[C@@]4(C)c5[nH]c6ccccc6c5C[C@@H]4CC[C@]3(O)C2=CC1=O	3%	/	/	/	/	/
COc1ccccc1N1CCN(C2CCN(C(=O)c3cccs3)CC2)CC1	9%	0%	-34%	7.1µM*	-53%	28µM*
COCCNC(=O)Cn1cc(C=C2C(=O)NC(=O)NC2=O)c2ccccc21	-11%	6.7µM*	-3%	-6%	38%	6%
CCCCCSc1cc(O)c(C(CNC)C(C)C)cc1OC (centres undefined)	5%	-6%	?	?	9%	11µM*
Cc1ccc(Sc2ccc(C=C3C(=O)N(C)C(=O)N(C)C3=O)o2)cc1	?	0.53µM*	?	-28%	?	/
CN(C(=O)Oc1ccc([N+](=O)[O-])cc1)c1ccccc1	-11%	-1%	1%	-6%	23%	4%[59 µM]
CCN1C[C@]2(C)CC[C@H](O)[C@@]34[C@@H]5C[C@@H]6[C@@H](OC)C[C@@](O)(C5[C@H]6O)[C@@H](C[C@@H]23)[C@@H]14	/	/	/	/	/	15%[12.7 µM]
Cc1ccc(C(=O)Oc2cc(N)n(S(=O)(=O)c3ccc(F)cc3)n2)cc1	-4%	-5%	4%	11%	51%	13%
C[N+]1(C)CCCCC1COC(=O)C(O)(c1ccccc1)c1ccccc1 (centres undefined)	7%	/	/	/	/	-16%[12.7 µM]
COc1cc(/C=C2\C(=O)NC(=O)N(CCc3ccc(F)cc3)C2=O)ccc1O	?	0.75µM*	0%	-10%	32%	40µM*
[O]=[Cd]	0%	/	/	/	/	31%[59 µM]
Cc1cccc(-n2c(O)c(/C=C3/C(c4ccccc4)=Nc4ccccc43)c(=O)[nH]c2=O)c1	89µM*	13µM*	40µM*	?	-10%	?
CCCC(C)C1(CC)C(=O)NC(=O)NC1=O (centres undefined)	5%	/	/	/	/	-43%[2.33 µM]
Cc1nc2ccc(P(=O)(O)O)cc2s1	/	/	?	/	/	45µM*
COc1ccccc1N=c1scc(-c2ccc(S(=O)(=O)N3CCCC3)cc2)n1C	-1%	/	8.9µM*	?	?	10µM*
CCOC(=O)[C@]12Cc3cc(OC)ccc3[C@H]1N(C(C)C)C(=O)c1cc(OC)ccc12	/	8.4µM*	/	/	/	/
C/C=C1/C[C@@H](C)[C@](O)(CO)C(=O)OCC2=CCN3CC[C@@H](OC1=O)C23 (some centres undefined)	1%	/	/	/	/	/
Cc1cccc(N2C(=O)NC(=O)/C(=C\c3cc(C)n(-c4sc5c(c4C#N)CCCC5)c3C)C2=O)c1C	16µM*	0.75µM*	?	?	-20%	16µM*
CCOC(=O)[C@]12Cc3ccsc3[C@H]1N(Cc1ccccc1)C(=O)c1ccccc12	-22%	-15%	/	6%	60%	/
N#C/C(N)=C(/N)C#N	8%	-1%	-36%	-20%	28%	12%[0.501 µM]
COCC(C)N(C(=O)CCl)c1c(C)csc1C (centres undefined)	-9%	/	/	/	/	10%[12.7 µM]
C=C(C)[C@]12C[C@@H](C)[C@@]34OC(Cc5ccccc5)(O[C@@H]1[C@@H]3C=C(COC(=O)Cc1cc(I)c(O)c(OC)c1)C[C@]1(O)C(=O)C(C)=C[C@@H]41)O2	0%	/	/	/	/	-4%[59 µM]
CCN(CC)CCCN=Cc1c(O)n(CCc2ccc(F)cc2)c(=O)[nH]c1=O	-2%	-10%	-22%	-18%	11%	8%
COP(=S)(OC)Oc1ccc([N+](=O)[O-])cc1	16µM*	/	/	/	/	/
CCOC(=O)c1c(C)n(Cc2ccco2)c2ccc(O)cc12	-4%	-5%	?	-27%	16%	8.9µM*
O=C(CNC(=O)c1cccs1)OCC(=O)c1ccc([N+](=O)[O-])cc1	10%	-5%	1%	2%	59%	17%[0.501 µM]
